Assay [1] is described as follows: NCI Yeast Anticancer Drug Screen. Data for the rad50 strain (AID 155).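 Also: 0% = growth of vehicle-only cultures of the same strain.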 As to conditions: S. cerevisiae rad50 strain growth inhibition, stronger effect = higher value. Summed up: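 Relative growth inhibition (compound vs vehicle) was measured in yeast with a defined repair-gene alteration.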
A short description of assay [2]: NCI Yeast Anticancer Drug Screen. Data for the mec2-1 strain (AID 157). Conditions: S. cerevisiae mec2-1 strain, stronger effect = higher value. Summed up: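 Growth inhibition is read against vehicle-treated controls after compound exposure of the mec2-1 yeast strain, which is defective in DNA damage repair or cell cycle control.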
Assay [3] is described as follows: NCI Yeast Anticancer Drug Screen. Data for the sgs1 mgt1 strain (AID 161).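 Also: 0% = growth of cultures given vehicle only.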 As to conditions: S. cerevisiae sgs1 mgt1 strain, stronger effect = higher value. The method, boiled down:
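This yeast growth screen uses a strain with defined DNA-repair lesions; compound-treated growth is compared with vehicle-treated growth.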

Assay [4] in a line: NCI Yeast Anticancer Drug Screen. Data for the cln2 rad14 strain (AID 165).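 Also: 0% = growth equal to vehicle treated cultures.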 Conditions: S. cerevisiae cln2 rad14 strain, stronger effect = higher value. The method, boiled down: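 Growth inhibition, relative to vehicle-treated controls, is the read-out. The test organism is a yeast strain with defined genetic alterations, cln2 rad14.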
A short description of assay [5]: NCI Yeast Anticancer Drug Screen. Data for the bub3 strain (AID 167). As to conditions: S. cerevisiae bub3 mutant strain, stronger effect = higher value. Summed up: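 Screening used yeast with an engineered genetic alteration affecting cell cycle control. Compound-exposed cultures were compared with vehicle cultures, and reduced growth was taken as inhibition.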
The nature of assay [6]: NCI Yeast Anticancer Drug Screen. Data for the mlh1 rad18 strain (AID 175). As to conditions: S. cerevisiae mlh1 rad18 strain growth inhibition, stronger effect = higher value. Summed up:
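Cells of a genetically altered yeast strain, deficient in DNA damage repair, were treated with compound. Their growth was then compared with that of vehicle-treated cultures to give inhibition.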

Where [7] appears, read: at 5.0 µM (retest, dose inferred, filed as 0.5).
Where [8] appears, read: at 50.0 µM (retest, dose inferred, filed as 5.0).

Compounds without any hit were thinned out: in the full panel of roughly 79,000, 15% have a hit. A number with no mark means an inactive call. The source made the active and inactive calls. Rule as the data show it: active = growth inhibition above about 70%; inactive = the rest.

Turning to `CC(NNC(=S)NCc1ccccc1)c1cc2ccccc2cn1` (stereo not drawn), the growth inhibition was 12% in assay [1] (setting [7]); 88% (active) in assay [1] (setting [8]); 82.2% (active) in assay [1] (at 50.0 µM); 9% in assay [2] (setting [7]); 93% (active) in assay [2] (setting [8]); 80.8% (active) in assay [2] (at 50.0 µM). Besides, the growth inhibition is 14% in assay [3] (setting [7]); 91% (active) in assay [3] (setting [8]); 86.9% (active) in assay [3] (at 50.0 µM); 3% in assay [4] (setting [7]); 79% (active) in assay [4] (setting [8]); 80% (active) in assay [4] (at 50.0 µM). For the same compound, the growth inhibition in assay [5] (setting [7]) was 11%; in assay [5] (setting [8]), 93% (active); in assay [5] (at 50.0 µM), 83.7% (active); in assay [6] (setting [7]) it was 19%; in assay [6] (setting [8]) it was 93% (active); in assay [6] (at 50.0 µM), 89.7% (active).

In the case of `Cc1c2c(c(C)c3c1sc1ccccc13)CCN=C2`, the growth inhibition was 9% in assay [1] (setting [7]); 98% (active) in assay [1] (setting [8]); 55.5% in assay [1] (at 50.0 µM); -14% in assay [2] (setting [7]); 98% (active) in assay [2] (setting [8]); 49.9% in assay [2] (at 50.0 µM). Also, the growth inhibition in assay [3] (setting [7]) was -1%; in assay [3] (setting [8]) it was 98% (active); in assay [3] (at 50.0 µM), 57.6%; in assay [4] (setting [7]), -21%; in assay [4] (setting [8]) it was 98% (active); in assay [4] (at 50.0 µM), 94.9% (active). Also, the growth inhibition in assay [5] (setting [7]) was -5%; in assay [5] (setting [8]) it was 98% (active); in assay [5] (at 50.0 µM), 92.8% (active); in assay [6] (setting [7]) it was -8%; in assay [6] (setting [8]), 99% (active); in assay [6] (at 50.0 µM), 57.2%.

Take `CN1CCCCC1c1cc2c3ccccc3ccn2c1-c1ccccc1` (stereo not drawn): the growth inhibition in assay [1] (setting [7]) was 71% (active); in assay [1] (setting [8]), 95% (active); in assay [1] (at 50.0 µM), 96.5% (active); in assay [2] (setting [7]), 62%; in assay [2] (setting [8]) it was 99% (active); in assay [2] (at 50.0 µM), 98.3% (active). Besides, the growth inhibition in assay [3] (setting [7]) is 75% (active); in assay [3] (setting [8]) it was 94% (active); in assay [3] (at 50.0 µM) it was 98.7% (active); in assay [4] (setting [7]), -7%; in assay [4] (setting [8]), 92% (active); in assay [4] (at 50.0 µM), 94.8% (active). Moreover, the growth inhibition in assay [5] (setting [7]) is 9%; in assay [5] (setting [8]), 96% (active); in assay [5] (at 50.0 µM) it was 98.4% (active); in assay [6] (setting [7]), 69%; in assay [6] (setting [8]) it was 92% (active); in assay [6] (at 50.0 µM) it was 98.5% (active).

With `Cc1ccc(-n2cc(-c3ccc(Cl)cc3)c3c(NN)ncnc32)cc1`, the growth inhibition in assay [1] (setting [7]) is -20%; in assay [1] (setting [8]) it was 30%; in assay [1] (at 50.0 µM), 85.7% (active); in assay [2] (setting [7]) it was -11%; in assay [2] (setting [8]), 65%; in assay [2] (at 50.0 µM), 87.6% (active). The growth inhibition in assay [3] (setting [7]) was -8%; in assay [3] (setting [8]) it was 61%; in assay [3] (at 50.0 µM), 87.5% (active); in assay [4] (setting [7]) it was -20%; in assay [4] (setting [8]), 37%; in assay [4] (at 50.0 µM) it was 90.3% (active). In addition, the growth inhibition is -19% in assay [5] (setting [7]); 53% in assay [5] (setting [8]); 87.7% (active) in assay [5] (at 50.0 µM); -14% in assay [6] (setting [7]); 65% in assay [6] (setting [8]); 76.6% (active) in assay [6] (at 50.0 µM).

Consider `COC(=O)C(=O)C(C(=O)Nc1cccc(C)c1C)C1Sc2ccccc2NC1=O` (stereo not drawn), for which the growth inhibition in assay [1] (setting [7]) was 99% (active); in assay [1] (setting [8]), 99% (active); in assay [1] (at 50.0 µM), 51.1%; in assay [2] (setting [7]), 88% (active); in assay [2] (setting [8]) it was 88% (active); in assay [2] (at 50.0 µM) it was 70.2% (active). In addition, the growth inhibition in assay [3] (setting [7]) is 99% (active); in assay [3] (setting [8]) it was 99% (active); in assay [3] (at 50.0 µM) it was 69.5%; in assay [4] (setting [7]) it was 95% (active); in assay [4] (setting [8]), 95% (active); in assay [4] (at 50.0 µM), 52.8%. The growth inhibition in assay [5] (setting [7]) is 65%; in assay [5] (setting [8]), 65%; in assay [5] (at 50.0 µM) it was 81.7% (active); in assay [6] (setting [7]), 92% (active); in assay [6] (setting [8]), 92% (active); in assay [6] (at 50.0 µM), 81.5% (active).

In the case of `CC(C)C1=CC23CCC4C(C)(C(=O)O)CCCC4(C)C2CC1C1C(=O)C=CC(=O)C13` (stereo not drawn), the growth inhibition is 86% (active) in assay [1] (setting [7]); 93% (active) in assay [1] (setting [8]); 94.3% (active) in assay [1] (at 50.0 µM); 81% (active) in assay [2] (setting [7]); 97% (active) in assay [2] (setting [8]); 96.3% (active) in assay [2] (at 50.0 µM). Moreover, the growth inhibition was 82% (active) in assay [3] (setting [7]); 97% (active) in assay [3] (setting [8]); 90.2% (active) in assay [3] (at 50.0 µM); 75% (active) in assay [4] (setting [7]); 96% (active) in assay [4] (setting [8]); 62% in assay [4] (at 50.0 µM). The growth inhibition in assay [5] (setting [7]) was 91% (active); in assay [5] (setting [8]), 96% (active); in assay [5] (at 50.0 µM), 96.9% (active); in assay [6] (setting [7]), 88% (active); in assay [6] (setting [8]), 97% (active); in assay [6] (at 50.0 µM), 55.4%.

The values are drawn from PubChem BioAssay (NCI).
